# PubChem BioAssay
# Active and inactive are the calls of the source.
# How the values were obtained:
# [1] = tested on: PRMT1 (protein arginine N-methyltransferase 1); experiment: PRMT1 binders on small-molecule microarrays, primary screen, biochemical, small-molecule microarray, 635 nm fluorescence (AID 1088); conditions: small-molecule microarray binding, higher = more signal;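 note: binding of Prmt1 protein to compounds spotted on small-molecule microarray slides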
# [2] = yeast growth modulation, basal conditions, primary screen, YJM789 clinical isolate, OD600, 24 h (AID 1089);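 note: growth of clinical yeast isolate S. cerevisiae YJM 789 seeded 1000 cells per well; test concentration not given here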; conditions: S. cerevisiae YJM789 growth, higher = more signal, called active from +8 up or from −8 down
# [3] = fission yeast growth modulation, primary screen, strain 972, OD600, 24 h, no modulator (AID 1090);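 note: basal condition with compound alone and no growth modifier present; test concentration not given here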; conditions: S. pombe 972 growth, higher = more signal, called active from +8 up or from −8 down
# [4] = S. cerevisiae growth modulation with rapamycin, primary screen, strain BY4716, OD600, 96 h (AID 1091); conditions: higher = more signal, called active from +8 up or from −8 down; note: test concentration not given here
# [5] = biological target: Torsin-1A-interacting protein 2 (Homo sapiens) (UniProt Q8NFQ8); experiment: LULL1 binders on small-molecule microarray, primary screen, cell lysate, human LULL1 lysate, 635/667 nm fluorescence (AID 1092); conditions: hLULL1 lysate binding, 635 nm fluorescence, higher = more signal;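 note: probe is lysate of COS7 cells overexpressing human LULL1; score merges per-feature 667 nm fluorescence with signal-to-noise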
# Chain of Torsin-1A-interacting protein 2 (Homo sapiens) (Q8NFQ8 whole entry, looked up): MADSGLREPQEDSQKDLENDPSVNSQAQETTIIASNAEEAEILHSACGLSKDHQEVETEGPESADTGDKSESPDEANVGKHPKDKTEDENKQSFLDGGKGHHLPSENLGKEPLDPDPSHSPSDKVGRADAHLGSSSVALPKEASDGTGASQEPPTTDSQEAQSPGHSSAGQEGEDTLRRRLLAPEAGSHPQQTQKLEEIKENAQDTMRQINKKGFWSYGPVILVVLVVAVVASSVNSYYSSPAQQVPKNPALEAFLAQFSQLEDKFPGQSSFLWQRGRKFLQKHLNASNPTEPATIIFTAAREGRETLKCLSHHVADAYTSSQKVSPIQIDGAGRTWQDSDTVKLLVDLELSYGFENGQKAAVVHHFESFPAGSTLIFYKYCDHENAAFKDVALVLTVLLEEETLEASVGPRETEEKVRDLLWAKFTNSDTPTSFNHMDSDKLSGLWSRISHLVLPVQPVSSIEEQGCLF
# [6] = E. coli growth modulation, two-sided OD650, primary screen, E. coli filamentation project, strain DRC41, 24 h (AID 1093); conditions: OD650, 24 h, higher = more signal, called active from +8 up or from −8 down;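 note: MC1000 strain lacking acrAB efflux and sulA so SOS filamentation is blocked; test concentration not given here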
# [7] = small-molecule microarray binders of probe aLefty2, primary screen, biochemical, biotinylated probe, 635/667 nm fluorescence (AID 1094); conditions: higher = more signal;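 note: score merges spot fluorescence near 667 nm with spot signal-to-noise ratio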
# [8] = tested on: Noggin (protein binding on small-molecule microarray); experiment: Noggin binders on small-molecule microarray, primary screen, biochemical, 635/667 nm fluorescence (AID 1095); conditions: 635 nm fluorescence, higher = more signal;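 note: score merges 667 nm feature fluorescence with signal to noise over triplicate slides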
# [9] = biological target: Neurogenic locus notch homolog protein 3 (Homo sapiens) (UniProt Q9UM47); experiment: NOTCH3 binders on small-molecule microarray, primary screen, biochemical, 635/667 nm fluorescence (AID 1096); conditions: NOTCH3 binding, 635 nm fluorescence, higher = more signal
# Chain of Neurogenic locus notch homolog protein 3 (Homo sapiens) (Q9UM47 whole entry, looked up): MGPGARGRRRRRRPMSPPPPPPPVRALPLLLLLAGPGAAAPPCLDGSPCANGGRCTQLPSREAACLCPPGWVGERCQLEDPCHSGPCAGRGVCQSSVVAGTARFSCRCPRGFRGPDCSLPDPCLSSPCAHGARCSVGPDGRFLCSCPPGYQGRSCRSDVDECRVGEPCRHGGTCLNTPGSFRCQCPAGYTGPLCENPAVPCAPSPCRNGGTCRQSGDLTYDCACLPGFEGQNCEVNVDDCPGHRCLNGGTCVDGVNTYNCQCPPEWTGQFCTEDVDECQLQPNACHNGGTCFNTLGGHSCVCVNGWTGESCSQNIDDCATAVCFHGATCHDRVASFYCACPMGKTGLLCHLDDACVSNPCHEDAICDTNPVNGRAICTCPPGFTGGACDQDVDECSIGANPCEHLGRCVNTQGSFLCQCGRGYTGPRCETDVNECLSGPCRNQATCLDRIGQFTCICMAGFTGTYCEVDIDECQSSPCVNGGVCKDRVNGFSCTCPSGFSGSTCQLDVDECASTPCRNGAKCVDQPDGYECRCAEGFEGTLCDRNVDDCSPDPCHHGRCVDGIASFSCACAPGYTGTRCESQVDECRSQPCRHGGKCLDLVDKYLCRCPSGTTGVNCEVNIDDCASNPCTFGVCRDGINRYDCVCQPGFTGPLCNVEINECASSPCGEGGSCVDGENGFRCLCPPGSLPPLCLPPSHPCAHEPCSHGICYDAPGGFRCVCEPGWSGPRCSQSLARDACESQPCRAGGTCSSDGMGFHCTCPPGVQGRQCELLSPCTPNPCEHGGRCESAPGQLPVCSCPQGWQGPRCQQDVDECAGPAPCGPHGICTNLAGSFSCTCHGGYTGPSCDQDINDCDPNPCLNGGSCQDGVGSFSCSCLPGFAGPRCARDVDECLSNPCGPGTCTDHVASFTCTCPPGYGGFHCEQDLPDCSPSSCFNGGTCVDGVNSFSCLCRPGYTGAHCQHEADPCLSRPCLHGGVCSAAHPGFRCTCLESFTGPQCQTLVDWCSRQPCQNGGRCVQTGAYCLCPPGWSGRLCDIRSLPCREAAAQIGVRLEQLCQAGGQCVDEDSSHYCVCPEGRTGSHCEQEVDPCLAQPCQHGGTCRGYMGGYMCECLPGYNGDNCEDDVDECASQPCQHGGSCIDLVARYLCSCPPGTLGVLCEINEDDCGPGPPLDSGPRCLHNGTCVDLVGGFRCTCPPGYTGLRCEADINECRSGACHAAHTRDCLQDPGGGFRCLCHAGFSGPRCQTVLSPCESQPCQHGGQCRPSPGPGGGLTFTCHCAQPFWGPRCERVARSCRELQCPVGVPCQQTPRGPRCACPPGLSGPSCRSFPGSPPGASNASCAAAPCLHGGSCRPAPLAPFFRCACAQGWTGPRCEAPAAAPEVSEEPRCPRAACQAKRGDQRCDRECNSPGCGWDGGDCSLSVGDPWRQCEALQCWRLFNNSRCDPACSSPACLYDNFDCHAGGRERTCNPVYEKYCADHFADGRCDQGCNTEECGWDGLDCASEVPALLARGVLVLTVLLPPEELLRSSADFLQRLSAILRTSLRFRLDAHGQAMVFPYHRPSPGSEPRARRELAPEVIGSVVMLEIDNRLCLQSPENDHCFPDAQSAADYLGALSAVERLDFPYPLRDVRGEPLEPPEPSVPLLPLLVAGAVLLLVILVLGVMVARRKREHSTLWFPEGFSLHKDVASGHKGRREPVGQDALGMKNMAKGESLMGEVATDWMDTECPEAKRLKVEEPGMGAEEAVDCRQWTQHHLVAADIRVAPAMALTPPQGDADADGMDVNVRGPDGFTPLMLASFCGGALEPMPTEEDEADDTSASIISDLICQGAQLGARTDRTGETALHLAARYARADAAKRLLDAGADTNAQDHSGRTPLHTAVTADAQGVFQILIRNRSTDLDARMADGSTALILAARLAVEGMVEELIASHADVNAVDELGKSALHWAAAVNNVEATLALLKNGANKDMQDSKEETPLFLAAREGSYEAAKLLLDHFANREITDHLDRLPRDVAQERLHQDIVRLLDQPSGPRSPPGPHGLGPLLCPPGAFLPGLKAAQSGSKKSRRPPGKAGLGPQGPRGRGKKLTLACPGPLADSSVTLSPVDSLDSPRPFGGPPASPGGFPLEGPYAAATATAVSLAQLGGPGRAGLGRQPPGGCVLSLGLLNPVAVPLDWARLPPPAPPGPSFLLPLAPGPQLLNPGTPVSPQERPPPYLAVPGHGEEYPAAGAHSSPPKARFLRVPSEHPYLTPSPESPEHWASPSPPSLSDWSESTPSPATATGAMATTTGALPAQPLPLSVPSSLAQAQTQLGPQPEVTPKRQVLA
# [10] = small-molecule microarray binders of probe aEGFR, primary screen, biochemical, biotinylated probe, 635/667 nm fluorescence (AID 1097); conditions: higher = more signal;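 note: probe is a biotinylated anti-EGFR antibody binding compounds printed on slides; score combines fluorescence near 667 nm and signal to noise of each spot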
# [11] = tested on: Plasmodium falciparum Sir2 (PF13_0152, Sir2A); experiment: pfSir2 binders on small-molecule microarrays, primary screen, biochemical, small-molecule microarray, 635 nm fluorescence (AID 1098); conditions: small-molecule microarray binding, fluorescence 635 nm; higher = more signal;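 note: score merges spot fluorescence intensity with its signal-to-noise ratio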
# [12] = small-molecule microarray binders of probe aDKK1, primary screen, biochemical, biotinylated probe, 635/667 nm fluorescence (AID 1099); conditions: higher = more signal;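 note: score merges 667nm spot fluorescence with signal to noise across triplicate slides; reference of the scale not given here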
# [13] = small-molecule microarray binders of probe aCHRDL2, primary screen, biochemical, biotinylated probe, 635/667 nm fluorescence (AID 1100); conditions: higher = more signal
# [14] = splicing luciferase reporter signal modulators, primary screen, spliceosome inhibition project, cell-based, HEK293, splice +/- reporter (AID 1101); conditions: luminescence, 24 h, higher = more signal, called active from +8 up or from −8 down;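 note: HEK293 cells carrying a splicing-competent luciferase reporter gene; test concentration not given here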
# [15] = biological target: Fibroblast growth factor 10 (Homo sapiens) (UniProt O15520); experiment: FGF10 binders on small-molecule microarrays, primary screen, biochemical, small-molecule microarray, 635 nm fluorescence (AID 1102); conditions: FGF10 binding, fluorescence 635 nm, higher = more signal
# Chain of Fibroblast growth factor 10 (Homo sapiens) (O15520 whole entry, looked up): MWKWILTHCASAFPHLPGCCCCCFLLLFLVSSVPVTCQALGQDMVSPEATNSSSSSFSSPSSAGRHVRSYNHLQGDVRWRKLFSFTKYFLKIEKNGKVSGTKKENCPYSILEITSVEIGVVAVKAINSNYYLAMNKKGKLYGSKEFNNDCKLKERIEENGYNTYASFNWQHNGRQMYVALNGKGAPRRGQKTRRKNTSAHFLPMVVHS
# [16] = tested on: glycogen synthase kinase-3 (GSK3A per assay name; protocol says GSK3B); experiment: GSK3 binders on small-molecule microarrays, primary screen, biochemical, small-molecule microarray, 635 nm fluorescence, GSK3A (AID 1103); conditions: small-molecule microarray binding, fluorescence 635 nm; higher = more signal; note: the record names both GSK3A and GSK3B
# [17] = biological target: Epidermal growth factor receptor (Homo sapiens) (UniProt P00533); experiment: EGFR binders on small-molecule microarrays, primary screen, biochemical, small-molecule microarray, 635 nm fluorescence (AID 1104); conditions: EGFR binding, higher = more signal;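 note: score merges 667 nm emission intensity with spot signal to noise over triplicate slides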
# Chain of Epidermal growth factor receptor (Homo sapiens) (P00533 whole entry, looked up): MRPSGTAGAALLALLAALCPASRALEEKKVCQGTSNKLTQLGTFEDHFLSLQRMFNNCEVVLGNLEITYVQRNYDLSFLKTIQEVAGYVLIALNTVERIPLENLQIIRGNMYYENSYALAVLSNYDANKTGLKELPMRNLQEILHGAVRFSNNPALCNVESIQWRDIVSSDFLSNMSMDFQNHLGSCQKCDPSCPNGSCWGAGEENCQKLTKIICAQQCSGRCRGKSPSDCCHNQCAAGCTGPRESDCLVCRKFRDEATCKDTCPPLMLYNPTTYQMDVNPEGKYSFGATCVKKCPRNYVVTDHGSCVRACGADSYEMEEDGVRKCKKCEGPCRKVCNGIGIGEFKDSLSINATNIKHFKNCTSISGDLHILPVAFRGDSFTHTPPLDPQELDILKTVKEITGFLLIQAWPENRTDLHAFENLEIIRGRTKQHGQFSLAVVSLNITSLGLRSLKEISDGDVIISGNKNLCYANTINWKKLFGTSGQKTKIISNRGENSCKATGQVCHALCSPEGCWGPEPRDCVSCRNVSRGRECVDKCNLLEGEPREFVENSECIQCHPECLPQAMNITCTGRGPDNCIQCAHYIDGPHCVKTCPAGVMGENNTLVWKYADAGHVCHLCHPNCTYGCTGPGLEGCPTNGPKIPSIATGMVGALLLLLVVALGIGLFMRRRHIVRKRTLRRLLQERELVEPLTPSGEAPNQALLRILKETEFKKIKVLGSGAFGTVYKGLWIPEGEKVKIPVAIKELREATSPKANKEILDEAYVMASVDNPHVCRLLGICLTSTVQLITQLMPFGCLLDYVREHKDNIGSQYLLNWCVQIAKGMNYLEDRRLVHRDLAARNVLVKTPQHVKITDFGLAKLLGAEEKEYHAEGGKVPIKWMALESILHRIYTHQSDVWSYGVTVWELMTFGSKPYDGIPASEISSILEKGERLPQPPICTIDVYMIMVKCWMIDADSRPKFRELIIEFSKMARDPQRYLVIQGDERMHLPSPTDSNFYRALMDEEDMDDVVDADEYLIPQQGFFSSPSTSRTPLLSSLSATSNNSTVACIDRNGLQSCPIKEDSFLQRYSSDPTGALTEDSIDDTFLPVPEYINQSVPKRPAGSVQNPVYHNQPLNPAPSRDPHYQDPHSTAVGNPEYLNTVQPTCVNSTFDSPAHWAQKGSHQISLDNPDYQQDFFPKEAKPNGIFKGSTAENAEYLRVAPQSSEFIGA
# [18] = biological target: Follistatin-related protein 3 (Homo sapiens) (UniProt O95633); experiment: FSTL3 binders on small-molecule microarrays, primary screen, biochemical, small-molecule microarray, 635 nm fluorescence (AID 1105); conditions: FSTL3 binding, higher = more signal;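 note: score merges emission near 667 nm and signal to noise per printed spot across three slides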
# Chain of Follistatin-related protein 3 (Homo sapiens) (O95633 whole entry, looked up): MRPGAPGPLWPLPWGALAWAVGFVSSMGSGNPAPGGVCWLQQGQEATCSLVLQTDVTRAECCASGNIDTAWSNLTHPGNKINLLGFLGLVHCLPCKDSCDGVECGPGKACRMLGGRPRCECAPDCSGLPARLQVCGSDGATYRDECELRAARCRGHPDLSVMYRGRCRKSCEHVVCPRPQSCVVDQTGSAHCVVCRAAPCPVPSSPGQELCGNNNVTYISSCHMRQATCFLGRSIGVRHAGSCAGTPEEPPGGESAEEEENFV
# [19] = biological target: Dickkopf-related protein 1 (Homo sapiens) (UniProt O94907); experiment: DKK1 binders on small-molecule microarrays, primary screen, biochemical, small-molecule microarray, 635 nm fluorescence scan (AID 1106); conditions: DKK1 binding, higher = more signal;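 note: score merges emission near 667 nm with signal to noise over three replicate slides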
# Chain of Dickkopf-related protein 1 (Homo sapiens) (O94907 whole entry, looked up): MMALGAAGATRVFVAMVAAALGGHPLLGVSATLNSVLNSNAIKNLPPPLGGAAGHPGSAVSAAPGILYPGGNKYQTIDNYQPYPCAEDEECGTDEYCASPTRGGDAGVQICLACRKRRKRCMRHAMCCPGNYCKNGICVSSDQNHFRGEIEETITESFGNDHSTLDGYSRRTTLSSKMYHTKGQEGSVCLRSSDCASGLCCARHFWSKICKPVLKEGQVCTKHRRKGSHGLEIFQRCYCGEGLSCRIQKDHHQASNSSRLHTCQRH
# [20] = tested on: Inhibin beta A chain (activin A); experiment: INHBA (activin A) binders on microarrays, primary screen, biochemical, small-molecule microarray, 635 nm fluorescence scan (AID 1107); conditions: small-molecule microarray binding, higher = more signal;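 note: mouse activin A protein probed at 4.33 µg/mL on printed slides; score merges bound-protein fluorescence near 667 nm with spot signal-to-noise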
Structure (SMILES),composite z-score [1],z-score [2],z-score [3],z-score [4],composite z-score [5],z-score [6],composite z-score [7],composite z-score [8],composite z-score [9],composite z-score [10],composite z-score [11],composite z-score [12],composite z-score [13],z-score [14],composite z-score [15],composite z-score [16],composite z-score [17],composite z-score [18],composite z-score [19],composite z-score [20]
NC(=O)NCC#Cc1ccc2c(c1)[C@]1(C(=O)N2)[C@H](c2ccccc2OCCO)N2[C@H](c3ccccc3)[C@H](c3ccccc3)OC(=O)[C@H]2[C@@H]1C(=O)O,0.507,0.798 (inactive),-0.602 (inactive),-0.675 (inactive),1.31,1.4 (inactive),-0.0201,0.192,-0.199,-0.185,1.27,-0.103,0.435,-0.724 (inactive),-0.0931,-0.397,-0.218,-0.085,-0.266,0.894
C=CCNC(=O)[C@H]1[C@@H]2C(=O)O[C@@H](c3ccccc3)[C@@H](c3ccccc3)N2[C@@H](c2ccccc2OCCO)[C@]12C(=O)N(C(=O)OCCOC)c1ccc(C#CC3(O)CCCCCC3)cc12,1.56,-0.22 (inactive),-0.444 (inactive),4.93 (inactive),3.1,1.31 (inactive),-0.0499,0.592,0.759,-0.0455,1.32,-0.115,0.457,-0.725 (inactive),1.13,0.562,0.383,0.502,-0.515,1.07
O=C1O[C@@H](c2ccccc2)[C@@H](c2ccccc2)N2[C@@H](c3ccc(OCCO)cc3)[C@]3(C(=O)Nc4ccc(C#CC5=CCCCC5)cc43)[C@@H](C(=O)NC[C@H](O)c3ccccc3)[C@H]12,1.36,1.99 (inactive),2.17 (inactive),4.09 (inactive),2.46,-0.749 (inactive),-0.0696,1.51,1.02,-0.246,0.674,-0.653,-0.762,0.556 (inactive),1.4,1.31,0.445,1.4,0.708,1.07
CCCCCC1=C2CNC(C)(C(=O)OC)C=C2C(C)C1=O (stereo not given),-0.998,0.511 (inactive),1.7 (inactive),1.48 (inactive),1.14,-0.67 (inactive),0.118,-0.947,-0.426,-0.0581,-0.0215,0.827,0.865,1.23 (inactive),0.0992,-1.1,-0.476,-0.713,-0.52,1.16
C=C(COC)/C(=C/C[C@H](OC(=O)c1ccncc1)c1ccc(CO)o1)c1cnc2ccccc2c1,1.54,0.685 (inactive),-0.694 (inactive),0.662 (inactive),1.34,-0.148 (inactive),-0.114,0.84,1.09,-0.0805,0.296,-0.155,-0.137,0.801 (inactive),1.12,0.986,0.387,1.34,0.348,1.81
Cc1ccc(NN2C(C(O)c3c(F)cccc3Cl)C=CC3C(=O)N(C4CCCCC4)C(=O)C32)cc1 (stereo not given),1.43,-0.58 (inactive),-0.362 (inactive),-0.262 (inactive),3.02,-0.0346 (inactive),0.184,-0.203,1.05,0.0708,0.338,0.827,1.07,-1.19 (inactive),0.425,1.3,-0.184,0.716,-0.258,1.32
[N-]=[N+]=Nc1ccccc1C[C@@]1(C(N)=O)N=C(c2ccc(OCCCO)cc2)O[C@@H]1c1ccccc1N=[N+]=[N-],0.319,-0.974 (inactive),-1.01 (inactive),-0.933 (inactive),2.05,0.905 (inactive),0.281,-0.467,0.0955,0.639,0.749,1.14,0.974,-1.36 (inactive),-0.24,0.385,0.181,-0.199,-0.459,1.46
C=C[C@@H](OC)[C@H](OC(=O)Nc1ccc(OC)cc1)c1ccc(O)c(F)c1,0.882,-1.48 (inactive),-4.59 (inactive),0.144 (inactive),1.16,1.19 (inactive),-0.183,0.638,0.0981,-0.199,1.52,-0.515,-0.54,-0.653 (inactive),-0.076,-0.242,-0.459,-0.0891,0.171,1.07
N[C@@H](Cc1ccccc1)C(=O)NCc1cn(Cc2ccccc2)nn1,0.05,0.246 (inactive),-0.572 (inactive),-1.05 (inactive),-0.183,0.78 (inactive),0.0582,0.465,-0.005,0.0282,-0.522,0.0195,-0.283,0.0702 (inactive),0.735,0.179,0.113,0.594,0.545,0.85
COCCOC(=O)N1C(=O)[C@@]2(c3cc(C#CC4(O)CCCCCC4)ccc31)[C@H](C(=O)Nc1nc3ccccc3s1)[C@H]1C(=O)O[C@H](c3ccccc3)[C@H](c3ccccc3)N1[C@@H]2c1ccc(O)cc1,1.54,0.806 (inactive),0.572 (inactive),1.33 (inactive),2.21,0.0347 (inactive),-0.0022,0.683,1.04,0.0692,1.26,0.316,0.407,1.36 (inactive),0.992,1.29,0.605,1.3,0.875,0.363
